Assay results from PubChem BioAssay AID1626 (SRMLSC, 2009).
Out of some 220,000 compounds screened, about 2,000 (0.91%) were called active. Roughly 2% stayed inconclusive and do not appear here. Cut-off read from the data, not from the text of the source: inconclusive = inhibition above about 80% without an active follow-up result; inactive = below that; test concentration not stated here. A selection follows. Measured potencies and affinities stand elsewhere.

Assay: M. tuberculosis H37Rv growth inhibitors, H37Rv strain (AID 1626);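 note: bacteria incubated seven days before Alamar blue readout; 0% = bacteria only wells and 100% = bacteria with antibiotic wells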
Settings: hits give high values, concentration not given here
For `Cc1ccc(NC(=O)CSC2=NCCN2)cc1`, the inhibition was -0.03% (inactive). In the case of `CCOc1ccc(NC(=O)CSc2nccn2C)cc1`, the inhibition is reported as -4.59% (inactive). With `CCCCOc1ccc(NC(=O)CN2CCN(C(=O)OCC)CC2)cc1` the inhibition was -7.38% (inactive). With `COc1cc2c(cc1OC)C(c1ccco1)CC(=O)N2` (stereo not drawn) the inhibition was -0.34% (inactive). For `COc1cc(/C=C/c2ccc3cccc([N+](=O)[O-])c3n2)ccc1OCC(=O)O`, the inhibition was 6.21% (inactive). For `CC(=O)Nc1ccc(/C=C/c2ccc3c([N+](=O)[O-])cccc3n2)cc1`, the inhibition was -0.6% (inactive). With `Cc1ccc(C(c2sc3nc(C)nn3c2O)N2CCOCC2)cc1` (stereo not drawn) the inhibition was -3.42% (inactive). For `CCOC(=O)c1ccc(NC(=O)c2nc[nH]c2C(=O)N[C@@H](CC(C)C)C(=O)OCc2ccccc2)cc1`, the inhibition was -7.55% (inactive). In the case of `CCOC(=O)c1ccc(NC(=O)c2nc[nH]c2C(=O)NC)cc1`, the inhibition is reported as -7.95% (inactive). In the case of `COc1ccc(NC(=O)c2nc[nH]c2C(=O)N[C@@H](C)C(=O)OC(C)(C)C)cc1`, the inhibition is reported as 5.92% (inactive). With `CNC(=O)c1[nH]cnc1C(=O)Nc1ccc(C)cc1` the inhibition was 16.9% (inactive). For `Cc1ccc(NC(=O)c2nc[nH]c2C(=O)Nc2ccc(C)cc2)cc1`, the inhibition was -0.81% (inactive). In the case of `CNC(=O)c1[nH]cnc1C(=O)Nc1ccc(OC)cc1`, the inhibition is reported as 5.16% (inactive). For `Cc1ccc(CSc2ncnc3ccccc23)cc1`, the inhibition was 5.46% (inactive). In the case of `CCCOc1ccc(C(=O)NCC2OCCc3ccccc32)cc1OC` (stereo not drawn), the inhibition is reported as -1.65% (inactive). For `CCOC(=O)C1CCCN(C2CC(=O)N(c3cccc(C)c3)C2=O)C1` (stereo not drawn), the inhibition was -3.61% (inactive). With `CN(C)c1c(F)cc(C(=O)NCc2ccccc2)cc1F` the inhibition was -11.1% (inactive). With `CN(CC(=O)Nc1ccc(Cl)cc1)CC(=O)Nc1cc(Cl)ccc1C#N` the inhibition was -1.32% (inactive). In the case of `ClCc1csc(N/N=C/c2cccs2)n1`, the inhibition is reported as -4.27% (inactive). With `CNc1nc(OC)nc(N2CCOCC2)n1` the inhibition was -9.75% (inactive). For `CSc1cccc(CN2CCN(Cc3ccccc3)C(CCO)C2)c1` (stereo not drawn), the inhibition was 3.04% (inactive). For `O=C1c2ccccc2S(=O)(=O)c2cc(C(=O)N3CCN(c4ccc(Cl)cn4)CC3)ccc21`, the inhibition was 5.58% (inactive). In the case of `CSc1nnc(-c2ccccc2)c(-c2ccccc2)n1`, the inhibition is reported as 13.9% (inactive). In the case of `CSc1ncc(-c2ccccc2)cn1`, the inhibition is reported as 2.05% (inactive). With `COc1ccccc1-c1ccc(SCc2ccc(F)cc2)nn1` the inhibition was -3.99% (inactive). With `O=C(O)/C=C/C(=O)Nc1ccc(C(=O)c2ccccc2)cc1` the inhibition was -9.86% (inactive). In the case of `CCOc1ccc(-c2cn3ccccc3n2)cc1`, the inhibition is reported as 1.22% (inactive). In the case of `CCOC(=O)c1cccc(S(=O)(=O)N(CCO)Cc2cc3cc(OC)ccc3[nH]c2=O)c1`, the inhibition is reported as -6.73% (inactive).
